# Screening results (PubChem)
# Compounds with a hit are over-represented: about 2.3% of the library has one in this group of screens.
# CHRM1 PAM: potentiates human M1 receptor response to acetylcholine; P11229; CHO-K1 hM1, Fluo-8 calcium fluorescence, ACh EC20; 0% = ACh EC20, 100% = maximal ACh; activation, % at 3 µM; 0.088% of 360,000 active; in the data active = activation above about 19%, passing the limit was not always enough
# CHO-K1 Ca ag: counter-screen for M1 agonists: effect in parental CHO-K1 cells; Fluo-8 calcium fluorescence; scaled to maximal ATP response, vehicle zero; AID 602248; activation, % at 3 µM; 0.48% of 360,000 active; in the data active = activation above about 15%;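 also: untransfected CHO-K1 host cells lacking M1 receptor as counterscreen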
# M1 PAM parental: M1 PAM counterscreen hit in parental CHO-K1 cells | 0.02% of 360,000 active | activation, % at 3 µM | ATP EC20, Fluo-8 calcium fluorescence; 0% at ATP EC20, 100% at ATP max | AID 602247;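 active = activation above the run cutoff, the mean activation of all test compounds plus 3 SD, cut at about 40% in these data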;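 also: peak over basal fluorescence ratio in a 140 s read after ATP addition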
# CHO-K1 Ca antag: nonselective inhibitor or artifact in parental CHO-K1 cells. ATP-induced calcium, Fluo-8 fluorescence. 0.6% of 360,000 active. inhibition, % at 3 µM;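 active = inhibition above a per-plate cutoff, the plate's mean sample inhibition plus 3 SD, cut at about 24% in these data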;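 also: 0% = DMSO plus EC80 ATP and 100% = DMSO alone without ATP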
# CHRM1 antagonist: human CHRM1 antagonism; inhibition, % at 3 µM; 1.3% of 360,000 active; CHO-K1 hM1, Fluo-8 calcium fluorescence, ACh EC80 antagonist;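 active = percent inhibition above its own plate's cutoff, namely the mean of that plate's compound wells plus 3 SD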;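 also: peak over basal fluorescence ratio during 140 s after agonist addition; 0% = ACh EC80 plus DMSO and 100% = DMSO alone without agonist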
# CHRM1 agonist: activates human CHRM1 receptor. P11229. CHO-K1 hM1, Fluo-8 calcium fluorescence, agonist mode; 0% DMSO, 100% acetylcholine EC100. activation, % at 3 µM. 0.33% of 360,000 active. AID 588814;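 active = activation above the run's mean compound activation plus 3 SD, cut at about 16% in these data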;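 also: peak over basal fluorescence ratio within a 140 s kinetic read after compound addition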
# Numbers without * were called inactive.
SMILES,CHRM1 PAM,CHO-K1 Ca ag,M1 PAM parental,CHO-K1 Ca antag,CHRM1 antagonist,CHRM1 agonist
CNS(=O)(=O)c1cnccc1N1CCN(C)CC1,6,3,17,5,-5,-12
CN(C)C(=O)CCc1ccc2c3c([nH]c2c1)[C@]1(CCc2ccccc2)[C@@H](C(=O)N2CCCCC2)C[C@H](CC(=O)NC(C)(C)C)C(=O)N1CC3,13,0,13,-5,-17,-10
CCCCC1(C(=O)OCC)CC(CSC(=N)N)OC1=O (configuration not stated),8,19*,5,8,3,-10
CNc1nc(Sc2ccc(C)cc2)cc(C(F)(F)F)n1,11,0,14,2,-14,-3
O=S(=O)(N/N=C/c1cn(Cc2ccccc2)c2ccccc12)c1ccccc1,5,1,13,-6,-2,2
O=S(=O)(Nc1nc2ccccc2[nH]1)c1ccc(Cl)cc1,-26,0,11,6,70*,2
COC(=O)c1ccc(S(=O)(=O)c2ccccc2)c(N)c1,1,5,-4,19,-17,0
COc1ccc(N2C(=O)CSC23C(=O)N2CCCc4cccc3c42)cc1 (configuration not stated),-26,1,9,-7,85*,-6
CCc1cccc(CC)c1N1C(=O)C2=C(SCCCS2)C1=O,-16,26*,-2,12,16,20*
CCOC(=O)Cc1csc(NC(=O)c2cc(-c3ccncc3)nc3ccccc23)n1,-15,6,0,-7,36*,-2
COc1ccc(/C=N/NC(=O)c2ccc(N)cc2)cc1Cn1cc([N+](=O)[O-])cn1,4,1,5,-3,-6,-4
CC(O)(C#CCN1CCCC1)c1ccccc1 (configuration not stated),-21,8,20,-10,41*,-9
CCOC(=O)CN1C(=O)N[C@@H](c2cccc(F)c2)C(C(C)=O)=C1C,4,1,13,-13,-2,-3
CCOC(=O)c1ccc2c(c1)nc(C1CCN(S(=O)(=O)c3cccs3)CC1)n2CC,-23,15*,3,-6,15,-5
CCCCCn1c(=O)[nH]c2cc(C(=O)O)ccc2c1=O,10,0,11,-1,-9,0
O=C(CCCc1c[nH]c2ccccc12)NCc1ccccc1C(F)(F)F,0,3,-8,-10,-4,-4
O=C(c1ccco1)N1CCN(C/C=C/c2ccccc2)CC1,7,0,8,2,2,-5
O=C1CCC(C(=O)N2CCSCC2)CN1Cc1cccc(C(F)(F)F)c1 (configuration not stated),-5,0,-23,10,10,-2
O=S(=O)(c1ccccc1)N1CCC(O)(CSc2ccc(Cl)cc2)CC1,-7,6,-16,29*,27,1
CC(=O)c1ccc(-n2cc(-c3ccc(C(C)(C)C)cc3)[n+]3c2SCCC3)cc1,-32,0,12,-2,39*,-14
Cc1ccc(-n2nnnc2SCn2nnc3ccccc3c2=O)c(C)c1,-7,10,-8,24*,19,3
CC(OC(=O)c1cccc(-n2cnnn2)c1)C(=O)Nc1cccc(Cl)c1 (configuration not stated),1,2,3,7,-7,-5
O=C(COc1ccccc1Cl)NC(=O)NC1CCCC1,-22,1,17,-9,34*,-9
CCOC(=O)N1CCN(C(=O)c2cc(COc3ccc4ncccc4c3)on2)CC1,-4,4,-13,25*,5,4
Cc1cccc(N(C(=O)CNC(=O)c2ccco2)C(C(=O)NCC2CCCO2)c2ccccc2)c1 (configuration not stated),-18,5,-7,16,23*,-3
CC(=O)c1c(C)[nH]c(C(=O)OCC(=O)N2CCc3ccccc3C2)c1C,-3,4,5,-14,1,-2
CC1(Cc2ccc(F)c(Cl)c2)C(=O)Nc2c(Cl)cccc21 (configuration not stated),2,-1,-2,-3,-8,-1
